NOD2-RIPK2 inh – blocks binding of human NOD2 to RIPK2; O43353; CHO BLA complementation NOD2-RIPK2, CCF4 ratio; inhibition, % at 4.98 µM; 0.38% of 360,000 active; AID 624267; in the data active = inhibition above about 21%;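 also: 0% = vehicle only and 100% = reference blocker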
B2AR ag – activates human beta-2 adrenergic receptor causing internalization; P07550; Am2.2-beta2AR cells, FAP receptor internalization, flow cytometry; 0.43% of 340,000 active; response, % (test concentration not listed);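 active = response above a set limit, near 3 SD of response in nonfluorescent compounds, cut at about 42% in these data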
A1 inh – inhibitors of the anti-apoptotic protein A1, read as caspase activation; MEF A1-2A-BIM cells, Caspase-Glo 3/7 luminescence, 3 h; percent of clofoctol response, vehicle zero; caspase activation, % (no concentration beside the values); 0.066% of 330,000 active; AID 2462;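 active = over half of replicate activation scores above 10%, or exactly half above 10 with the replicate mean above 10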
TLR4 MyD88 comp – TLR4-MyD88 interaction inhibition in cells; O00206+Q99836; HeLa CL3-4 TLR4/MyD88 BLA complementation, FRET ratio; 0.18% of 200,000 active; inhibition, % at 8.4 µM; AID 861; in the data active = inhibition above about 25%;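 also: 0% = vehicle and 100% = reference inhibitor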
TLR9-MyD88 block – inhibitors of human TLR9-MyD88 binding | AID 504734 | inhibition, % at 4.98 µM | CHO BLA complementation TLR9-MyD88, CCF4 FRET ratio | 0.21% of 340,000 active;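 active = inhibition above the mean over all tested compounds plus 3 SD, cut at about 21% in these data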;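 also: 0% = DMSO only wells and 100% = clavulanate BLA inhibitor control wells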
Target sequence (Q99836 whole entry, looked up): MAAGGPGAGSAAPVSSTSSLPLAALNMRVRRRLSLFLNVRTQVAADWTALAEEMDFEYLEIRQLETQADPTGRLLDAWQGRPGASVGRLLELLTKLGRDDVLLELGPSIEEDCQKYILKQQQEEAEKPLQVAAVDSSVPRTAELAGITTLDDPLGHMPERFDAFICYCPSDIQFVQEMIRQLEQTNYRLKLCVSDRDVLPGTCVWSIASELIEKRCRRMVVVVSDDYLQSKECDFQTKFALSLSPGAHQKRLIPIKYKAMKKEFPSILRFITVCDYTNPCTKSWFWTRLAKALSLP
Target sequence (Q9NR96 whole entry, looked up): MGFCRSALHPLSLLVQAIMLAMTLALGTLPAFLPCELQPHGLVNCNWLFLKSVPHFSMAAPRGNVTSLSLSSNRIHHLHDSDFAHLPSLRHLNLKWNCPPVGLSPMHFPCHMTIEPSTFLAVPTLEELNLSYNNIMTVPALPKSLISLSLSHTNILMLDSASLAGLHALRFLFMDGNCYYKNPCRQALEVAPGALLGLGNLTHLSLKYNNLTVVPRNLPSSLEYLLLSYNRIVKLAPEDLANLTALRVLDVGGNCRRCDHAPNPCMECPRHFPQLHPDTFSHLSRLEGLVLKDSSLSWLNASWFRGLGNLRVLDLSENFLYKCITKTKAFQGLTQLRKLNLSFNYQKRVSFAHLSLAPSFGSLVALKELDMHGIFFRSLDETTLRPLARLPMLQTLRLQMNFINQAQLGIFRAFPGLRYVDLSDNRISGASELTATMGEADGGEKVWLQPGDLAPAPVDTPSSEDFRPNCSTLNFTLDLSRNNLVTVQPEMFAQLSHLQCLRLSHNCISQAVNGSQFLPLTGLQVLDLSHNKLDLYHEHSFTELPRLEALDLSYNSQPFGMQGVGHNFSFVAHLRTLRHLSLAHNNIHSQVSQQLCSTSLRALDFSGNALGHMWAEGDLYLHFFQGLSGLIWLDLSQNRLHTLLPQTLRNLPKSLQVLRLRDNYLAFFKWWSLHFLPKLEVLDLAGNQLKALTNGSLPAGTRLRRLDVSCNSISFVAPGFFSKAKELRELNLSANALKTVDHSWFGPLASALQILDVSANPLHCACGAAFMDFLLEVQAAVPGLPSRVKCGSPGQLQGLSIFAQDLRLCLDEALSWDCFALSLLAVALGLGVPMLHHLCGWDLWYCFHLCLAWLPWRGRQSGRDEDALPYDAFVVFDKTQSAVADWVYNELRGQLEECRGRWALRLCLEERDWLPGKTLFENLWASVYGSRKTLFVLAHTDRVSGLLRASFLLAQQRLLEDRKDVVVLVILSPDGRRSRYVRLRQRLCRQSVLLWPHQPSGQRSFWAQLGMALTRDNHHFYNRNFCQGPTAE
NTR1 ag – agonists of human neurotensin receptor NTR1; 0.17% of 330,000 active; NTR1-U2OS beta-arrestin-GFP spot imaging, agonist mode; P30989; activation, % at 20 µM; AID 493036;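 active = activation at or above 40% of the spot to cytoplasm intensity ratio, with at least 20 cells analyzed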;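 also: 0% = DMSO without peptide and 100% = 100 nM NTR1 peptide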
NOD2-RIPK2 conf – confirmation of human NOD2-RIPK2 interaction inhibitors. shares compounds with NOD2-RIPK2 inh. CHO cells, NOD2-RIPK2 BLA complementation, CCF4 FRET. inhibition, % at 4.98 µM. 70% of 1,200 active. AID 624370;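 active = mean inhibition across replicates above a set limit taken from the earlier primary screen, cut at about 21% in these data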;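 also: 0% = DMSO-only wells and the high end = clavulanate BLA-blocked wells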
BLA counter – counter-screen for NOD2-RIPK2 interaction inhibitors: BLA reporter. AID 624371. CHO BLA reporter, CCF4 FRET ratio, counterscreen. shares compounds with NOD2-RIPK2 inh. 57% of 1,200 active. inhibition, % at 4.98 µM;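 active = mean inhibition above the low-control mean inhibition plus three low-control SD, cut at about 11% in these data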;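 also: 0% = DMSO only wells and 100% = clavulanate high control wells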
Active calls of the source: *; · = no result given. An excerpt weighted towards active compounds, which were near 0.97% of everything screened.

SMILES | NOD2-RIPK2 inh | B2AR ag | A1 inh | TLR4 MyD88 comp | TLR9-MyD88 block | NTR1 ag | NOD2-RIPK2 conf | BLA counter
ClCCN(CCCl)c1ccc(C=Cc2ccncn2)cc1 | 62.8* | · | · | · | · | · | 47.3* | 60.1*
COc1ccc(-[n+]2c(-c3ccccc3)cc(-c3ccccc3)cc2-c2ccccc2)cc1 | · | · | -0.2 | · | · | 6.6 | · | ·
CCN(CC)c1ccccc1 | -6.1 | 0.5 | 0.0 | · | -13.3 | 1.3 | · | ·
CC(=O)OC1C(=O)OCC23CCC4(C)OC4C2OC2CC(OC(=O)C=CC=CC(=O)OCCC1C)C3(C)C21CO1 (stereo not drawn) | 30.7* | 8.2 | · | · | -3.9 | · | 24.9* | -11.2
COC(=O)[C@@]1(Sc2ccc(C)cc2)CC(=O)N(P(=O)(OC)OC)[C@@H]1c1ccccc1 | -7.7 | · | · | · | · | · | · | ·
CCOP(=O)(OCC)OCC | -3.2 | 12.1 | -0.3 | · | 1.6 | -1.2 | · | ·
COCCCn1c(N)c(C(=O)NCCC(C)C)c2nc3ccccc3nc21 | -13.1 | -1.8 | 1.1 | -34.0 | -9.8 | 26.2 | · | ·
Cc1c(C(c2ccc(Cl)cc2Cl)c2c(O)c3ccccc3oc2=O)c(=O)n(-c2ccccc2)n1C (stereo not drawn) | -8.6 | -2.2 | 0.6 | 0.5 | 1.6 | 22.1 | · | ·
O=P(N1CCCCC1)(N1CCCCC1)C(Cl)(Cl)Cl | -9.5 | 9.4 | 0.4 | -11.9 | 6.0 | 0.0 | · | ·
CCOC(=O)[C@]12Cc3cc(C)ccc3[C@H]1N(C1CCCCC1)C(=O)c1cc(OC)ccc12 | 62.3* | · | · | · | · | · | 73.3* | 1.6
CCOP(=O)(CCP(=O)(OCC)OCC)OCC.C[CH2][Sn]([Cl])([Cl])[CH2]C | 25.2* | -18.4 | · | · | -2.1 | · | 51.4* | 0.7
COc1ccc(C(c2nnnn2Cc2ccccc2)N2CCC3(CC2)C(=O)NCN3c2ccccc2)cc1 (stereo not drawn) | -5.8 | · | · | · | · | · | · | ·
CCN1CCN(c2nc([N+](=O)[O-])nn2C)CC1 | -10.3 | 2.8 | 0.5 | · | -9.9 | 0.5 | · | ·
ClCCN(CCCl)c1ccc(C=NNc2ncccn2)cc1 | -7.6 | 2.7 | · | · | 5.7 | · | · | ·
CCN(CC)c1ccc(/C=C/[N+](=O)[O-])cc1 | 44.1* | 62.9* | 2.1 | 20.4 | 19.7 | 30.5 | 54.5* | 28.1*
CC(=O)OC1C(O)C(C)OC(OC2C(OC(=O)C3CCC4C(C3)OC3(CC(OC(=O)/C=C/c5ccccc5)C(C)CO3)C43CO3)OC(C)C(O)C2OC(C)=O)C1O (stereo not drawn) | 23.4* | 20.7 | · | · | 8.9 | · | 28.1* | -5.0
CCOC(=O)[C@]12Cc3cc(OC)ccc3[C@H]1N(C1CCCCC1)C(=O)c1cc(OC)ccc12 | 40.0* | · | · | · | · | · | 25.6* | -3.8
COC(=O)C12OCC34C(CC5C(C)=C(O)C(=O)CC5(C)C3C(O)C1O)OC(=O)C(OC(=O)/C=C(\C)C(C)C)C24 (stereo not drawn) | 28.8* | -9.4 | · | · | -11.2 | · | 23.9* | -1.5
NC(=O)OCCSc1nnc(-c2cccc(C(N)=S)c2)o1 | -2.1 | -9.4 | -0.2 | -15.7 | -1.4 | -0.5 | · | ·
CC(=O)OC1(C)CC(C)C(=O)C(C(O)CC2CC(=O)NC(=O)C2)C1 (stereo not drawn) | 28.5* | 67.6* | · | · | -9.3 | · | 22.6* | -3.9
c1cc2c(cc1NC1=NCCO1)CCCC2 | 15.5 | -2.9 | · | · | 6.7 | · | · | ·
COC(=O)CNC(=O)c1cn(CCC#N)nc1-c1ccc(F)cc1 | -2.5 | 3.9 | 0.1 | 9.0 | 5.9 | 1.4 | · | ·

Screens (PubChem)
